The text below walks through data of PubChem BioAssay.

A short description of assay [1]: yeast TOR reporter LAP4-GFP level changes – cell-based, second cherry pick, flow cytometry, confirmation (AID 2621;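 active = GFP signal as percent of the solvent control above about 150%, meaning raised reporter expression, limit read from the data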;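 also: ratio of well median GFP fluorescence to plate DMSO mean so 100% = DMSO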). As to conditions: S. cerevisiae LAP4-GFP strain, 3 h, at 10 µM, stronger effect = higher value.
Assay [2] is described as follows: TOR pathway reporter MEP2-GFP, hit retest – S. cerevisiae, flow cytometry GFP, second cherry picks, confirmation (AID 2622;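 active = GFP signal above 150% of the solvent control wells, that is a rise of more than half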;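 also: median channel GFP fluorescence of all gated yeast cells per well; ratio of median GFP to plate DMSO average so 100% = DMSO level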). As to conditions: S. cerevisiae MEP2-GFP strain, 3 h, at 10 µM, stronger effect = higher value.
A short description of assay [3]: retest of hits on RPL19A-GFP strain – cell-based, S. cerevisiae, flow cytometry, second cherry pick, confirmation (AID 2623).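 Also: median GFP channel fluorescence per well over the all cells gate.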 As to conditions: 3 h, at 10 µM, stronger effect = lower value, 100% means same as DMSO wells.
The nature of assay [4]: yeast TOR pathway CIT2-GFP reporter modulation – flow cytometry, second cherry pick, single plex, confirmation (AID 2624;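 active = GFP response vs DMSO above about 150%, limit read from the data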;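 also: median green fluorescence per well over all gated yeast cells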). As to conditions: S. cerevisiae CIT2-GFP strain, 3 h, at 10 µM, stronger effect = higher value, DMSO control wells read 100%.
A short description of assay [5]: yeast AGP1-GFP fluorescence change, single-dose confirmation – cell-based, flow cytometry, S. cerevisiae, cherry pick set 2 (AID 2643;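 active = over 150 percent of DMSO response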;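 also: median GFP channel fluorescence over all cells without mother daughter split; sample median GFP divided by mean DMSO control so 100% equals DMSO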). As to conditions: S. cerevisiae AGP1-GFP strain, 3 h, at 10 µM, stronger effect = higher value.
A short description of assay [6]: green-channel fluorescence artefact in S. cerevisiae – s288c strain, artefact control for yeast TOR pathway GFP screen, dose response (AID 2757;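 active = fluorescence span over the dose series, or activity score, above about 33, limit read from the data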;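 also: thousands of bead-calibrated equivalent soluble fluorophore molecules from median cell fluorescence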). As to conditions: 520 nm autofluorescence, flow cytometry, 3 h, at 33 µM, stronger effect = higher value, zero means same as solvent-only cells.
The nature of assay [7]: reduced mouse 2C T cell binding to pMHC/ICAM-1 vesicles – MLPCN validation set, flow cytometry, LFA-1/ICAM-1 modulator project, pilot screen (AID 2523;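 active = response below a set limit, under 55% cells CD8-positive and vesicle-bound, and CD8 cells' 90th-percentile brightness under 279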;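 as to vesicle binding response: mean PE anti-B7-1 fluorescence of CD8+ cells relative to row control; 100% = QL9-loaded vesicles with DMSO vehicle in the same plate row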). As to conditions: 2C mouse CD8+ T cells, at 7 µM, stronger effect = lower value; double positive events: measured here: CD8+/vesicle+ event percentage.
Assay [8] deals with Integrin beta-1 (Homo sapiens) + Integrin alpha-4 (Homo sapiens) (UniProt P13612+P05556). As to the kind of experiment: alpha4beta1 integrin LIBS antibody binding reduction – U937 cells, HUTS-21 mAb, flow cytometry, validation set, VLA-4 allosteric modulator project, pilot screen (AID 2674;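 active = inhibition above 50%, about 3 SD of the validation set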;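 also: antibody binding induced by the VLA-4 ligand LDV present at three times its Kd; 0% = LDV ligand with antibody and no compound and 100% = antibody without LDV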). As to conditions: HUTS-21 LIBS mAb binding, at 6.7 µM, stronger effect = higher value, binding induced by LDV ligand.
Chain of Integrin beta-1 (Homo sapiens) + Integrin alpha-4 (Homo sapiens) (P05556 whole entry, looked up): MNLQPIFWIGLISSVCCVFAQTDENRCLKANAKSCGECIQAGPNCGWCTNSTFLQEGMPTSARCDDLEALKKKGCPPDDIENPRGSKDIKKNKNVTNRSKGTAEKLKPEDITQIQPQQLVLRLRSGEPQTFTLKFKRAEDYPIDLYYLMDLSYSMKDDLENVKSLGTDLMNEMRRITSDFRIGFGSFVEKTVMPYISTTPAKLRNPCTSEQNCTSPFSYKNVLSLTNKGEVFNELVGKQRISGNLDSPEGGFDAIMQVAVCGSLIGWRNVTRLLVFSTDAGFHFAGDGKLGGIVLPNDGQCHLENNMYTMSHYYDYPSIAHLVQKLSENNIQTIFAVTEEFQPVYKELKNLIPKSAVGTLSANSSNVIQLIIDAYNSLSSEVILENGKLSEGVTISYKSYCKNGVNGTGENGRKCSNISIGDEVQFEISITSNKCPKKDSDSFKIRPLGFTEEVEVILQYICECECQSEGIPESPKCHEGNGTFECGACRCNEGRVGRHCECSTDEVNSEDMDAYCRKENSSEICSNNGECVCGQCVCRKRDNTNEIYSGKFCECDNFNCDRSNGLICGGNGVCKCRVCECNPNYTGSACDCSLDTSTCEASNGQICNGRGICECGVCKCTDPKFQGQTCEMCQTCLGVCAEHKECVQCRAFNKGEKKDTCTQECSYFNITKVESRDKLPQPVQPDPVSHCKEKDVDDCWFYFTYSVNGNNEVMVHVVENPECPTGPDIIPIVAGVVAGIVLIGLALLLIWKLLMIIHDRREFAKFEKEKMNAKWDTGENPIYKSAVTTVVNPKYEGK
Chain of Integrin beta-1 (Homo sapiens) + Integrin alpha-4 (Homo sapiens) (P13612 whole entry, looked up): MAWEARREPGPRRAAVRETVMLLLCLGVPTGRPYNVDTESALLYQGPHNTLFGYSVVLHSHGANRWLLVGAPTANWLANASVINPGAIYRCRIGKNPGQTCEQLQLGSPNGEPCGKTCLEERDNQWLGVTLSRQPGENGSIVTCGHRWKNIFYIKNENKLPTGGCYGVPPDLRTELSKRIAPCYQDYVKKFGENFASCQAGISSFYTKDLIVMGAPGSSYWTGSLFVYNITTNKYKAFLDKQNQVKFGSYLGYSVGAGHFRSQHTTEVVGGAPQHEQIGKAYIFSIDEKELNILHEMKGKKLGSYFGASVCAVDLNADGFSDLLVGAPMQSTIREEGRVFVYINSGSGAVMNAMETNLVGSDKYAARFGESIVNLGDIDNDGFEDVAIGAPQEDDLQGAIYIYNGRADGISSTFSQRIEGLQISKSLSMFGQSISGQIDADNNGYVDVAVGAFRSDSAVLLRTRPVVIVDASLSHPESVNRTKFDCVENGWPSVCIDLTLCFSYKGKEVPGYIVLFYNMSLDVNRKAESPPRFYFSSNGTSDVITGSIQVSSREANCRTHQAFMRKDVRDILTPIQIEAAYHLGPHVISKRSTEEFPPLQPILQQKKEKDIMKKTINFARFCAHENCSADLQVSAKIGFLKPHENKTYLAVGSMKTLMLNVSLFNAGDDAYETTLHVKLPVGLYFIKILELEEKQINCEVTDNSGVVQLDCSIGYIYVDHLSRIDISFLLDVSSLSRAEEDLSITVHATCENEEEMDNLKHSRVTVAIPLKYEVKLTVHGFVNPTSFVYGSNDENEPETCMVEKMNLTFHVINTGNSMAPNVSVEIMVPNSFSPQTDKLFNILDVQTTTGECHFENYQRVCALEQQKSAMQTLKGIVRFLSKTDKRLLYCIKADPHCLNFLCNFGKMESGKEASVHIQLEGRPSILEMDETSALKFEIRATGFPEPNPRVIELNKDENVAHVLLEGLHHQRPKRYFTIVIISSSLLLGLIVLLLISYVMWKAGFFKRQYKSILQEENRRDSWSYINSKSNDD

For assay [9], the target named is Beta-adrenergic receptor kinase 1 (Homo sapiens) (UniProt P25098). As to the kind of experiment: GRK2 binders displacing RNA aptamer, biochemical, validation, human GRK2, bead flow cytometry (AID 488806;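 active = aptamer binding inhibition above 30%, about 3 SD of noise from non-fluorescent compounds; inactive = inhibition at or below 30%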). As to conditions: bead-bound GRK2, FAM-aptamer displacement, at 10 µM, stronger effect = higher value.
Chain of Beta-adrenergic receptor kinase 1 (Homo sapiens) (P25098 whole entry, looked up): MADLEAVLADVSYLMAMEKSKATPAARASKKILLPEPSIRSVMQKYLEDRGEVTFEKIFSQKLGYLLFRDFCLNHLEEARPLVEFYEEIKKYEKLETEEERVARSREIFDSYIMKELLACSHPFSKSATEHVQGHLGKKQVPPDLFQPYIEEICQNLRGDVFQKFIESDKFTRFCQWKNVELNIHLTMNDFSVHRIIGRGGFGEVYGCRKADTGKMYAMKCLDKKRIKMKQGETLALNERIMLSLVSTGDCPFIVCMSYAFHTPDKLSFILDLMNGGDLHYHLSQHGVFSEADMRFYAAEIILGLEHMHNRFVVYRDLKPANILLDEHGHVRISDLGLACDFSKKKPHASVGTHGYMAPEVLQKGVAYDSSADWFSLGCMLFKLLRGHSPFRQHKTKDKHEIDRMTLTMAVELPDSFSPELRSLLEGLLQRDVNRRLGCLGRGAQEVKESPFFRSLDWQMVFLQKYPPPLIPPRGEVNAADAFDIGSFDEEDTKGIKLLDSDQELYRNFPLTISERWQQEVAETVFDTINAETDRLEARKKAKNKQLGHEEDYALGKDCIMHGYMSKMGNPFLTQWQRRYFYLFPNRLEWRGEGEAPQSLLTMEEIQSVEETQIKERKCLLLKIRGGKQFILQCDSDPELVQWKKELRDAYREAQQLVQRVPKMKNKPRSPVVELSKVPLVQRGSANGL
For assay [10], the target named is Beta-2 adrenergic receptor (Homo sapiens) (UniProt P07550). As to the kind of experiment: agonist-induced loss of surface beta2AR – cell-based, FAP fluorogen, flow cytometry, validation set, pilot screen (AID 504459;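 active = percent response above 42, roughly 3 SD of non-fluorescent test compounds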;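 also: agonist-driven loss of surface beta2AR via internalization measured by FAP dye flow cytometry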). The following applies: Am2.2-beta2AR cells, at 10 µM, stronger effect = higher value.
Chain of Beta-2 adrenergic receptor (Homo sapiens) (P07550 whole entry, looked up): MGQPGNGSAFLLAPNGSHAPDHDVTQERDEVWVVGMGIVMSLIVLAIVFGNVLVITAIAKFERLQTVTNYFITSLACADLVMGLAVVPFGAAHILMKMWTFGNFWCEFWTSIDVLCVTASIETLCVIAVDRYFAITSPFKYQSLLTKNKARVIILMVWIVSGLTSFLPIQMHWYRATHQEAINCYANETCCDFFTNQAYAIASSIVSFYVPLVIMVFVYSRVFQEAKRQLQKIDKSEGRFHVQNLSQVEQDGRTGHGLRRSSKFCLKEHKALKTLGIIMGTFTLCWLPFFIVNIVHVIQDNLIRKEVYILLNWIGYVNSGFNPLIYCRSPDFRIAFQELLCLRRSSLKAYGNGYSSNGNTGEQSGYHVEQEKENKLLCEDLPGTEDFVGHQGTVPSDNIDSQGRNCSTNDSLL
Assay [11] concerns the target AP-2 complex subunit beta (Homo sapiens) (UniProt P63010). As to the kind of experiment: beta-arrestin/AP2 interaction blockers – biochemical, validation set, GST-AP2 beads, flow cytometry, pilot screen (AID 504541;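 active = inhibition above 54%, about 3 SD of non-fluorescent compounds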;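 also: AP2 carries R879A mutation and is captured from E. coli lysate; bead-bound FITC arrestin peptide fluorescence measuring arrestin peptide binding to AP2; 0% = DMSO wells and 100% = excess unlabeled arrestin peptide control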). The following applies: FITC arrestin peptide, at 10 µM, stronger effect = higher value, AP2 beta2 appendage fragment, R879A mutant.
Assay [12] is described as follows: cytosolic pH regulators acting via V-ATPase – S. cerevisiae, pHLuorin, HTS validation (AID 504600; in the data active = response above about 15%;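 also: plate controls were DMSO for no effect and reference compound for full effect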). The following applies: V-ATPase proton transport, at 10 µM, stronger effect = higher value.
Assay [13] concerns anti-desmoglein-3 scFv antibody binding to human DSG3. As to the kind of experiment: blockers of pathogenic pemphigus antibody–desmoglein-3 binding – biochemical, validation compound set, bead-based, flow cytometry, pilot screen (AID 588368;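 active = binding below the plate cutoff, the plate median minus 3 SD, with a reading above zero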;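 also: signal is the median channel fluorescence of bead-bound GFP antibody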). The following applies: Protein G beads, DSG3-Fc, scFv-GFP binding, at 10 µM, stronger effect = lower value.
Assay [14] can be described thus: Nile Red efflux blockade in pump-expressing yeast – validation compound set, multiplex, phenotypic, pilot screen (AID 588506;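 active = efflux inhibition above 0.42, the validation set average plus 4 SD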;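 also: Nile Red retained in cells so higher fluorescence means more efflux inhibition; 0 = negative control wells and 1 = enniatin B 25 µM full block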). The following applies: S. cerevisiae pump-expressing triplex, Nile Red efflux flow cytometry; at 10 µM; stronger effect = higher value; the pumps come from Candida albicans.
The target of assay [15] is ATP-binding cassette sub-family B member 6 (Homo sapiens) (UniProt Q9NP58). As to the kind of experiment: blockers of ABCB6-driven porphyrin uptake – K562-ABCB6 cells, flow cytometry, validation set, pilot screen (AID 588550;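 active = inhibition above the screen-wide mean plus 3 SD, about 51%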;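 also: 0% = DMSO wells and 100% = benzethonium chloride 70 µM positive control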). As to conditions: K562-ABCB6 porphyrin accumulation, 1 h, at 10 µM, stronger effect = higher value.
Chain of ATP-binding cassette sub-family B member 6 (Homo sapiens) (Q9NP58 whole entry, looked up): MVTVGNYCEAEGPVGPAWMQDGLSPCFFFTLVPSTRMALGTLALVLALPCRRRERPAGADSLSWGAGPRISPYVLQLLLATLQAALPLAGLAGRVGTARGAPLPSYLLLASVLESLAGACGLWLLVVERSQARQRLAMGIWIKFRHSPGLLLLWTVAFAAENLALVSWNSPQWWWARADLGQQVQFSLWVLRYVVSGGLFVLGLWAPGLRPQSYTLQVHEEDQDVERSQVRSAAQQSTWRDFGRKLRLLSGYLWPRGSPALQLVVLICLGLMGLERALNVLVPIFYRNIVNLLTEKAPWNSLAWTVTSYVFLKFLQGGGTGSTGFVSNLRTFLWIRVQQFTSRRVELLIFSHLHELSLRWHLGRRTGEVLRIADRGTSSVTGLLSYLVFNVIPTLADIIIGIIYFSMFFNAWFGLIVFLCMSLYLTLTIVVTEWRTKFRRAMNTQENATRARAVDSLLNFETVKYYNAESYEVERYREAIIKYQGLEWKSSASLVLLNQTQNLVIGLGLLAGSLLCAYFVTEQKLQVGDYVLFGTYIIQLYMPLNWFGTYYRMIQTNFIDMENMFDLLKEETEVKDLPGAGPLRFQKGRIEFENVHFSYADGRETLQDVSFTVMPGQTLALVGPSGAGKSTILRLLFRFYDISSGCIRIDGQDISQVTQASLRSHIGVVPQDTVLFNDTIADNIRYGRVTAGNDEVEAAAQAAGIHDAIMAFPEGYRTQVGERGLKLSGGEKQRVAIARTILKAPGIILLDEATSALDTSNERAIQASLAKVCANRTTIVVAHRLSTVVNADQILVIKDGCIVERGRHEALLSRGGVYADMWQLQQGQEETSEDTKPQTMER
Assay [16] is described as follows: AML differentiation inducers, ER-HoxA9 marrow cells – cell-based, GFP/MAC1 double positive, flow cytometry, validation set, primary screen (AID 588685;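 active = differentiation response of at least 50%, scaled between solvent and reference control, from cells with both markers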;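 also: compound exposure lasts four days before antibody staining and flow analysis; 0% = DMSO wells and 100% = 5 µM fulvestrant positive control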). The following applies: stronger effect = higher value, normalized: vehicle 0, fulvestrant 100.

Some of the results follow. Active and inactive are the calls of the source.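 The calls were made as follows, unless noted: active = under 65% GFP response relative to DMSO; inconclusive = yeast strain with under 70 measured events; inactive = the rest.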

Chain of AP-2 complex subunit beta (Homo sapiens) (P63010 whole entry, looked up, the tested form may be a part, one chain of several): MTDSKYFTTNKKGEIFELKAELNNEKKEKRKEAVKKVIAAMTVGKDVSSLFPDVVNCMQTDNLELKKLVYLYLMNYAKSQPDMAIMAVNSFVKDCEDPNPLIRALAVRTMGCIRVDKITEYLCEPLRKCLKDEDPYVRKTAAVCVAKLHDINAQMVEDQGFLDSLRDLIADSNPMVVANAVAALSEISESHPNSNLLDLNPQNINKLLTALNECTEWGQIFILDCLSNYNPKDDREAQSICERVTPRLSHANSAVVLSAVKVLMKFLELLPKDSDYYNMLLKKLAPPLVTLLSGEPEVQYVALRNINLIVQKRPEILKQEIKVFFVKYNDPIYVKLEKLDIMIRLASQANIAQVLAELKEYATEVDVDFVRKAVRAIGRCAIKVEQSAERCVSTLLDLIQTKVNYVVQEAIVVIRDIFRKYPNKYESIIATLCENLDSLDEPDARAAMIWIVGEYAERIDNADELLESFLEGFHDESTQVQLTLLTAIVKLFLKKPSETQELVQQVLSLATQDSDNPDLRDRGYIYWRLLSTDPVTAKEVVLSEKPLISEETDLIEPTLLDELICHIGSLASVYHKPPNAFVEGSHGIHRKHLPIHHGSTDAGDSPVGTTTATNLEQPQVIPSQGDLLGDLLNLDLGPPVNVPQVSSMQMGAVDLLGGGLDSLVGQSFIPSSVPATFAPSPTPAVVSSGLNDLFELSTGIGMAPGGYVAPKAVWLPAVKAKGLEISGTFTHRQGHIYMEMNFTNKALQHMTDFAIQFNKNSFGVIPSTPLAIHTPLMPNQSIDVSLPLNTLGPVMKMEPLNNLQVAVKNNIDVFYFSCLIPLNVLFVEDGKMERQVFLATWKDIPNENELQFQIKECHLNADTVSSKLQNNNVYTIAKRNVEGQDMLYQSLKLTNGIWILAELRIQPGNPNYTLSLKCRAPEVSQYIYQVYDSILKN

As to `CN(Cc1ccccc1)C(=O)C(=O)c1cn(CC(=O)N2CCCC2)c2ccccc12`, the GFP response vs DMSO was 103% (inactive) in assay [1], 96.1% (inactive) in assay [2], 95% (inactive) in [3] and 103% (inactive) in [4]. The percent response vs DMSO in [5] was 98.3% (inactive).

Consider `CC(Oc1ccc2ccccc2c1)C(=O)NNC(=S)NC(=O)c1ccco1` (stereo not given), for which the GFP response vs DMSO is 312% (active) in [1], 175% (active) in assay [2], 101% (inactive) in assay [3] and 187% (active) in assay [4]. In addition, the percent response vs DMSO in [5] was 112% (inactive). The fluorescence change (kMESF span) in assay [6] was 2.02 (inactive).

As to `CCCCNc1c(-c2cccc(Sc3ccc(OC)cc3)c2)nc2ccccn12`, the GFP response vs DMSO in [1] was 138% (inactive); in assay [2] it was 129% (inactive); in assay [3] it was 92.7% (inactive); in [4], 120% (inactive). For the same compound, the percent response vs DMSO in assay [5] is 90.6% (inactive).

Take `CNc1nc(N(C)C)nc(N(C)C)n1`: in assay [7], the double positive events stood at 62.1%. For the same compound, the vesicle binding response in assay [7] was 64.3% (inactive). In addition, the inhibition in assay [8] was -2.53% (inactive); in [11], 14.9% (inactive); in [15], 11% (inactive). Further, the aptamer binding inhibition in assay [9] was -1% (inactive). In addition, the response was 8.29% (inactive) in assay [10] and 3.55% (inactive) in assay [12]. Moreover, in assay [13], the binding (% of control) was 107% (inactive). Also, in assay [14], the efflux inhibition (fraction of control) is 0.92 (active). Moreover, the differentiation response in assay [16] was 41.3% (inactive).

Take `COc1cccc(/C=N/Nc2ncc(C(F)(F)F)cc2Cl)c1O`: the GFP response vs DMSO in assay [1] is 200% (active); in [2] it was 143% (inactive); in assay [3] it was 102% (inactive); in [4] it was 132% (inactive). The percent response vs DMSO in assay [5] is 86.2% (inactive). In assay [6], the fluorescence change (kMESF span) was 1.52 (inactive).

On to `Cc1cc(C)c2nc3nc(C)cc(C)c3c(N)c2c1`, for which the GFP response vs DMSO in [1] was 99% (inactive); in assay [2], 103% (inactive); in assay [3], 76.7% (inactive); in assay [4] it was 93.9% (inactive). Moreover, the percent response vs DMSO in [5] was 75.9% (inactive).

Compound `O=C(NCCN1CCCCC1)c1c(O)c2ccccc2[nH]c1=O` displayed a double positive events in assay [7] of 61.8%. Also, the vesicle binding response in assay [7] was 38% (inactive). The values for the inhibition in [8], in assay [11] and in [15] were -6.68% (inactive), 5.65% (inactive) and -4% (inactive), respectively. Also, the aptamer binding inhibition in assay [9] was -4% (inactive). Further, the response in [10] was 0.73% (inactive); in assay [12], 3.25% (inactive). Further, the binding (% of control) in assay [13] is 109% (inactive). Further, the efflux inhibition (fraction of control) in [14] was 0.49 (active). Moreover, the differentiation response in assay [16] was 21.8% (inactive).

In the case of `O=C(NC(=S)NC1CCS(=O)(=O)C1)c1cccc([N+](=O)[O-])c1` (stereo not given), the GFP response vs DMSO in [1] is 101% (inactive); in assay [2] it was 105% (inactive); in [3], 101% (inactive); in assay [4], 105% (inactive). Moreover, the percent response vs DMSO in assay [5] is 106% (inactive).

For `CCCn1nc(C(=O)NNC(=O)CCOc2ccccc2OCC)c2ccccc2c1=O`, the GFP response vs DMSO is 102% (inactive) in [1], 97.8% (inactive) in [2], 102% (inactive) in [3] and 121% (inactive) in assay [4]. The percent response vs DMSO in [5] was 99% (inactive).

Consider `COc1ccc(C2(C)ON(c3ccccc3C(F)(F)F)C2=O)cc1` (stereo not given), for which the GFP response vs DMSO in assay [1] is 113% (inactive); in assay [2], 103% (inactive); in assay [3] it was 100% (inactive); in assay [4], 100% (inactive). The percent response vs DMSO in assay [5] is 101% (inactive). Moreover, in [6], the fluorescence change (kMESF span) is 0.5 (inactive).

Consider `COc1ccc(CCNC(=O)CS(=O)(=O)Cc2nc(-c3ccc(C)cc3)oc2C)cc1OC`, for which the GFP response vs DMSO in [1] is 103% (inactive); in [2], 99.6% (inactive); in [3], 95.5% (inactive); in assay [4], 100% (inactive). For the same compound, the percent response vs DMSO in [5] was 101% (inactive).

Regarding `CCn1c(SCCC(C)C)nnc1-c1c[nH]c2ccccc12`, the GFP response vs DMSO in [1] is 95.2% (inactive); in assay [2] it was 96.1% (inactive); in assay [3], 96.3% (inactive); in assay [4], 100% (inactive). In addition, the percent response vs DMSO in [5] is 96.7% (inactive).
